Measurements as given in the supplement of paper PMC6555819.

How the values were obtained:
Assay in all cases: PBM binding z-score (relative to random genomic background probes); higher = stronger binding; sequences stand for … in GC…GCGATTGACAGCGTAGAATGAAGG
[1] = test system: RARb homodimer (NR concentration 270 nM)
Summary of the method: (§1)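 The probes on custom Agilent 4×180K protein-binding microarrays were double-stranded, with 34-nt variable regions bearing direct-repeat seeds, single-nucleotide variants, half-site ablations and random human genomic background sequences. Incubation lasted 1 h with ligand-free nuclear receptor dimers in PBS pH 7.4, 2% milk, 0.02% Triton X-100, 1 mM DTT, 0.2 mg/mL BSA and 0.4 mg/ml salmon testes DNA. Antibodies against each partner (one per run) detected bound dimers, and fluorescence scans were regression-normalized. Binding z-scores take the random background probes as reference.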

[2] = test system: RARg:RXRa (NR concentration 270 nM, RXRa partner concentration 90 nM)
Summary of the method: as §1

[3] = test system: RARg homodimer (NR concentration 270 nM)
Summary of the method: as §1

[4] = test system: RXRa DBDmut IVT, anti-RXR (DBD mutation: RXRa K156A/R161A, NR concentration 90 nM)
Summary of the method: as §1

[5] = test system: RXRa homodimer (NR concentration 180 nM)
Summary of the method: as §1

[6] = test system: THRa:RXRa (NR concentration 90 nM, RXRa partner concentration 90 nM)
Summary of the method: as §1

[7] = test system: THRa homodimer (NR concentration 90 nM)
Summary of the method: as §1

[8] = test system: VDR homodimer (NR concentration 270 nM)
Summary of the method: as §1

Sequence	PBM binding z-score [1]	PBM binding z-score [2]	PBM binding z-score [3]	PBM binding z-score [4]	PBM binding z-score [5]	PBM binding z-score [6]	PBM binding z-score [7]	PBM binding z-score [8]
ATTTGTAGGTTAGCTGGGGTCATTCAGACTAGGC	4.03	4.33	2.95	2.56	5.57	5.34	3.84	4.65
CGAAGTAGGTCATCCAGGACAGTGAATACATTGA	3.03	4.24	4.88	2.13	3.36	3.64	1.46	2.37
CCTTACGGGTCACTGACAGGTTATGGCATTTGGA	3.41	5.79	4.82	1.85	5.22	2.9	0.174	0.887
TCATATGGGTAATACAGGTGAAAGTCGGCATCTA	0.197	0.414	0.489	0.75	0.794	0.846	-0.109	-0.42
ATATGTAGCTTATCGGGTCATTCAGTTTGCGCAT	2.24	1.85	1.35	1.26	2.35	3.03	2.6	3.7
CCTACTGGGCAAAAGGTCATTGATTCCAATGCTC	4.53	5.81	5.23	0.966	6.04	3.09	0.51	1.72
CCTCGGAGGACAGAAGGTCAGAGCCGTCCGCTTT	3.64	3.4	3.1	0.361	2	2.33	0.0553	-0.0393
CATACTGGGCCAAAAAGGTCATTGATGCCGATAA	4.48	4.89	4.82	1.25	5.11	3.14	0.641	3.14
CTTCGGAGGACAACAGGAGGTCAGAGCTGCCAGA	3.55	3.73	3.57	0.619	2.19	2.97	1.1	1.45
ATCTCTAGGTATCAAGTTCAGTGAAAGAGAGGAC	1.89	1.07	1.17	1.34	0.64	1.03	0.846	2.79
ATCGAAGGGTCGACGAGGTGAGTATACACCGTTT	1.42	2.38	2.29	0.234	2.33	2.86	0.22	0.636
GCTAGTTGGTCAGTAAAAGGTCACAGACCGGTCG	5.24	5.64	5.2	0.262	5.7	3.79	1.68	1.13
TGAATGAGGTTAAAGAACAGGGAACGTGGCGTCG	0.64	1.86	1.5	1.33	2.68	2.03	0.34	0.66
CCGACTGGGGGAAAGGTTACCATACTCAGTACGA	2.1	2.79	1.78	0.141	3.06	2.14	0.672	0.298
TTACCAAGGTGAGCCGAGGTCGTTGATCCAACTC	1.75	1.67	1.38	-0.0655	1.77	4.53	1.49	1.98
TCTAGTTGGTCAAAAGTCACACACTCGAAATGCG	1.01	1.34	1.06	1.33	1.55	0.553	0.457	0.578
AGAATGAGGTGATTAAGATCAGGGAATTGCGGTC	0.255	0.185	0.285	0.136	0.381	1.53	0.417	-0.688
ATCGAAAGGGCGAGGTGAGTATAGAGAAAGGGAA	1.45	1.48	1.58	-0.127	0.756	1.63	0.413	-0.029
ACTCACGGGTCAACGAGGTTATAGCACGCGTATA	3.5	5.72	4.98	2.83	6.42	4.03	1.03	4.51
GCGACTGGGGCATCAGCAGGTTACCATTACTTAA	1.18	0.735	0.488	0.25	0.246	0.833	0.247	-0.0861
GATAGCAGGCCATTTGGGTCACTCAATGACGGGC	1.92	1.22	1.5	0.215	0.841	1.87	0.437	0.542
CCTACTGGGCCACGAAAGCTCATTGATTCAGTGA	-0.538	-0.286	0.00415	-0.605	-0.6	-0.523	-0.958	-0.935
CCTCCGAGGACAGAAGGTCAGAGCTGTCCGCTTT	3.67	3.52	3.34	0.589	2.37	2.76	1.17	0.494
CCTACTGGACCATTCAGAGGTCATTGATCATATG	4.13	3.53	2.94	1.51	3.99	3.04	2.32	4
CCTAGCAGGCCAGGGTCTCTCAAGCATTTCGCTT	-0.597	-0.659	-0.606	-0.912	-0.675	-0.53	-0.611	-0.871
TGAATGAGGTGATAAGATCAGGGAACGTTGCAAA	-0.0418	0.599	0.324	-0.998	0.631	1.43	0.185	-0.465
CGTCCAAGGTCAATGCTAGGTCGGTGAAAGCATT	4.24	6.11	6.15	3.31	4.83	3.79	1.98	2.04
GTACCAAGGTGAATAGGTCGTGGATGAGTAGGCG	2.29	3.12	1.51	-0.652	2.44	1.91	0.648	-0.0897
